39 molecules from PubChem BioAssay (NCATS) can be followed below.

The nature of experiment [1]: Cytotoxicity counterscreen for inhibitors of SARS-CoV-2 cell entry (AID 1645845). Further: nearly all actives have a fitted effect of over 50% in size. On activity change, negative = cytotoxicity: on the % scale 0 is the no-effect control and ±100 the full control effect. The method, boiled down: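 48 h compound treatment (after 1 h preincubation), HEK293-ACE2 cells, 37 C/5% CO2; ATP luminescence endpoint; normalized to cell wells and media blanks.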
(A counterscreen serves to expose hits that act by an unwanted route or on another target.)

The nature of experiment [2]: Primary qHTS to identify inhibitors of SARS-CoV-2 cell entry (AID 1645846). Further: nearly all actives have a fitted effect of over 45% in size. The conditions noted are these: activity change, negative = inhibition: at 57.1 µM (top of the series) unless noted. The method, boiled down: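 Luminescence readout (Bright-Glo luciferase) 48 h after pseudoparticle addition. HEK293-ACE2 cells, 1500/well; compound pre-incubation 1 h; Normalized to spike PP and bald PP.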

Molecules are shown by their SMILES. Values joined by “and” are separate entries in the source; they are usually repeats but may differ in a detail not shown here. Equal entries are not always repeated. Inconclusive results are not listed. Active and inactive are the calls of the source. The call rests on the fitted dose curve.
Potency means the concentration at half of the fitted maximal effect.

As to `CCOc1cc(NC(C)=O)ccc1C(=O)OC`, the Potency result in experiment [1] and in experiment [2] was “inactive” in each case.
Consider `Cc1ccc(C(=O)Nc2cccc(C(F)(F)F)c2)cc1-c1ccc2nc(NCCN3CCOCC3)ncc2c1`, for which, in experiment [1], the Potency entry is “inactive”. Also, in experiment [2], the Potency is 31.6 µM (active).
Regarding `N[C@H]1C(O)O[C@H](CO)[C@@H](O)[C@@H]1O` (stereo partly drawn), the Potency result in experiment [1] was “inactive”. The activity change, negative = inhibition in experiment [2] is -23.2%.
As for `CCOc1cc(C(=O)Nc2ccc(Cl)c(-c3nc4ccccc4[nH]3)c2)cc(OCC)c1OCC`, in experiment [1], the Potency result is “inactive”. For the same molecule, the Potency in experiment [2] is 25.1 µM (active).
On the same counts, the results for `COc1ccccc1O` are “inactive” and “inactive”.
On the same counts, the results for `c1ccc2c(CCNc3ccc(Nc4ccncc4)cc3)c[nH]c2c1` are 17.8 µM (active) and 8.91 µM (active).
The like results for `C#Cc1cccc(Nc2ncnc3cc(OC)c(OCCCCCCC(=O)NO)cc23)c1` were, in that order, 10 µM (active) and “inactive”.
`O=C(O)[C@@H](c1ccc(OCc2ccc3ccccc3n2)cc1)C1CCCC1`: the Potency result in experiment [1] was “inactive”. For the same molecule, the activity change, negative = inhibition in experiment [2] is -23.5%.
`CC(C)[C@H](CO)Nc1nc(Nc2ccc(C(=O)O)c(Cl)c2)c2ncn(C(C)C)c2n1`: the Potency entry in experiment [1] was “inactive”. The activity change, negative = inhibition in experiment [2] was -17.7%.
`O=C(Nc1cccc(C2=NCCN2)c1)Nc1cccc(C2=NCCN2)c1`: the Potency entry in experiment [1] and in experiment [2] was “inactive” each time.
Consider `CC(=O)OCC(=O)[C@@]1(O)[C@H](C)C[C@H]2[C@@H]3C=C(C)C4=Cc5c(cnn5-c5ccccc5)C[C@]4(C)[C@@H]3[C@@H](O)C[C@@]21C`, for which the Potency result in experiment [1] and in experiment [2] was “inactive” throughout.
Turning to `CS(=O)(=O)c1ccc(C(=O)Nc2ccc(Cl)c(-c3ccccn3)c2)c(Cl)c1`, in experiment [1], the Potency result is “inactive”. In addition, the activity change, negative = inhibition in experiment [2] was -12.8% and -5.84%.
As for `CCOc1cc2ncc(C#N)c(Nc3ccc(OCc4ccccn4)c(Cl)c3)c2cc1NC(=O)/C=C/CN(C)C`, in experiment [1], the Potency entry was “inactive”. In addition, in experiment [2], the Potency was 8.91 µM (active) and 2.51 µM (active).
As for `O=C1NS(=O)(=O)c2ccccc21`, the Potency entry in experiment [1] is “inactive”. The activity change, negative = inhibition in experiment [2] was -23.6%.
On the same counts, the results for `COC1=C[C@@H]2[C@@H]3Cc4ccc(OC)c(O)c4[C@]2(CCN3C)CC1=O` are “inactive” and -15.7%.
Regarding `CC[C@@H](C(N)=O)N1CCCC1=O`, the Potency entry in experiment [1] is “inactive”. For the same molecule, the activity change, negative = inhibition in experiment [2] was -1.29%.
On the same counts, the results for `Cc1ccnc(NS(=O)(=O)c2ccc(NC(=O)Nc3ccc(S(=O)(=O)Nc4nccc(C)n4)cc3)cc2)n1` are “inactive” and -16.3%.
As for `CC[C@@H](C)[C@H](NC(=O)[C@H](CC1CCCCC1)NC(=O)c1ccno1)C(=O)N1CCC2(CCc3ccccc32)CC1`, the Potency result in experiment [1] and in experiment [2] was “inactive” in each case.
Regarding `COc1ccc2c3n(c(=NC(=O)c4cccnc4)nc2c1OC)CCN3`, the activity change, negative = cytotoxicity in experiment [1] was 3.4% [at 5.25 µM] (inactive). The activity change, negative = inhibition in experiment [2] was -3.67% [at 5.25 µM].
As to `COc1c(N2CCNC(C)C2)c(F)cc2c(=O)c(C(=O)O)cn(C3CC3)c12` (stereo not drawn), the Potency result in experiment [1] was “inactive”. Besides, the activity change, negative = inhibition in experiment [2] was -3.63% and -6.19%.
As to `CNC(=O)c1ccc(N2C(=S)N(c3ccc(C#N)c(C(F)(F)F)c3)C(=O)C2(C)C)cc1F`, the Potency result in experiment [1] is “inactive”. The Potency in experiment [2] is 22.4 µM (active).
As for `CCNC(=O)c1noc(-c2cc(C(C)C)c(O)cc2O)c1-c1ccc(CN2CCOCC2)cc1`, the Potency entry in experiment [1] is “inactive”. In experiment [2], the activity change, negative = inhibition was -24.6%.
On the same counts, the results for `CCCCC(CC)COC(=O)c1ccc(N(C)C)cc1` (stereo not drawn) are “inactive” and 4.94%.
On the same counts, the results for `CN(C)c1ccc(C2Nc3ccc4ccccc4c3C3=C2C(=O)CC(C)(C)C3)cc1Br` (stereo not drawn) are “inactive” and -8.04%.
Regarding `CCCCn1c(=O)n(Cc2ccccc2F)c(=O)c2[nH]c(Cc3ccc(NC(C)=O)cc3)nc21`, the Potency entry in experiment [1] and in experiment [2] was “inactive” in each case.
On to `Cc1cccc(-c2nn(C(=S)Nc3ccccc3)cc2-c2ccnc3ccccc23)n1`, for which the Potency result in experiment [1] and in experiment [2] was “inactive” throughout.
On to `CNCc1ccc(-c2[nH]c3cc(F)cc4c3c2CCNC4=O)cc1`, for which the Potency entry in experiment [1] is “inactive”. The activity change, negative = inhibition in experiment [2] was -28.3%.
As to `CC(C)(C)c1nnc(NS(=O)(=O)c2ccccc2)s1`, the Potency entry in experiment [1] and in experiment [2] was “inactive” throughout.
For the molecule `C[C@@H](N)C(=O)O`, the Potency entry in experiment [1] was “inactive”. In addition, the activity change, negative = inhibition in experiment [2] is -18.7%.
As to `CC(C)c1onc(-c2c(Cl)cccc2Cl)c1COc1ccc(/C=C/c2cccc(C(=O)O)c2)c(Cl)c1`, the Potency result in experiment [1] and in experiment [2] was “inactive” throughout.
Turning to `CN1CCN(c2c(F)cc3c(=O)c(C(=O)O)cn4c3c2OCN4C)CC1`, the Potency entry in experiment [1] and in experiment [2] was “inactive” throughout.
As for `CC(C)(Sc1ccc(CCN(CCCCC2CCCCC2)C(=O)NC2CCCCC2)cc1)C(=O)O`, the Potency result in experiment [1] is “inactive”. Further, the activity change, negative = inhibition in experiment [2] was 4.91%.
As to `Clc1ccc2ncc(-c3cccc(NC4CNC4)n3)n2c1`, in experiment [1], the Potency entry was “inactive”. For the same molecule, the activity change, negative = inhibition in experiment [2] is -15.1%.
On the same counts, the results for `CC(=O)Oc1cccc(C)c1` are “inactive” and 0.724%.
`c1ccc2[nH]ccc2c1`: the Potency result in experiment [1] and in experiment [2] was “inactive” in each case.
Turning to `CCOC(=O)c1c(C)n(C)c2ccc(O)cc12`, the Potency result in experiment [1] is “inactive”. In experiment [2], the activity change, negative = inhibition was -9.91%.
Consider `NCCS`, for which the Potency entry in experiment [1] and in experiment [2] was “inactive” throughout.
In the case of `Cn1c(Nc2ccc(C(F)(F)F)cc2)nc2cc(Oc3ccnc(-c4ncc(C(F)(F)F)[nH]4)c3)ccc21`, in experiment [1], the Potency entry was “inactive”. Also, the activity change, negative = inhibition in experiment [2] was -24.1%.
The like results for `COc1cc2ncnc(-n3nc(-c4ccccn4)nc3N)c2cc1OC` were, in that order, “inactive” and -6.12%.
